Screening results as filed in PubChem BioAssay.
HCV inhibitor: blocks hepatitis C virus; Huh7.5.1 HCVcc-Cre infection, luciferase reporter, 44 h; Potency, µM (doses to about 41.8 µM), without a hit: at the highest dose activity change, negative = inhibition, most hits filed as inhibitors; hit rate 3.4% among 340,000
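Cells (1,000/well) were plated 4 h before compound, then infected with HCVcc-Cre virus (~0.5 moi). After 44 h further culture, infection was read as luciferase luminescence following a 15 min substrate incubation at room temperature.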
Sm TGR block: blocks Schistosoma mansoni thioredoxin glutathione reductase; Potency, µM (top dose mostly 114 µM), for inactives: at the top dose activity change, negative = inhibition, most hits filed as inhibitors; purified TGR, DTNB reduction, TNB absorbance 405 nm; hit rate 3% among 360,000; note: nearly all actives have a fitted effect of over 60% in size
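Kinetic colorimetric format: TGR-catalysed, NADPH-driven DTNB reduction monitored via TNB absorbance. Enzyme dispensed at 20 nM; compound exposure 15 min at room temperature before reaction start.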
FMDV antiviral: blocks foot and mouth disease virus; FMDV antiviral cell-based qHTS; Potency, µM (top dose mostly 57.9 µM), for the others: at the top dose activity change, negative = inhibition, usual class: inhibitors; hit rate 1.2% among 410,000; AID 1159524; calls by dose curve; tested in HEK293T cells; note: read-out not given here; nearly all actives have a fitted effect of over 45% in size
MARV entry inh: Marburg virus entry inhibition | Marburg virus pseudotyped entry inhibition, cell reporter | Potency, µM (top dose mostly 37.8 µM), for the others: top-dose activity change, negative = inhibition, actives largely listed as inhibitors | hit rate 1.8% among 300,000 | AID 540276; calls by dose curve; tested in HEK293 cells
RE007 growth inh: less growth of the S. pombe RE007 Vpr strain. hit rate 0.21% among 360,000. AID 651644. Potency, µM (top dose mostly 92.2 µM), for inactives: at the top dose activity change, negative = less growth, most hits filed as inhibitors. S. pombe RE007 Vpr strain, BacTiter-Glo ATP luminescence, 24 h; active = well fitted falling curve with a large enough effect; inconclusive = small, poorly fitted or top-dose-only effect; inactive = no such curve, though single readings can be large or run the other way; note: nearly all actives have a fitted effect of over 50% in size
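Fission yeast RE007 carrying one integrated HIV-1 vpr copy, seeded at OD 0.01 in PMG+AL medium with 23 nL pinned compound. Grown 24 h at 30 degrees; viability read by BacTiter-Glo luminescence after 5 min.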
Lassa entry inh: Lassa virus entry inhibition; Lassa virus pseudotype entry inhibition, cell reporter; Potency, µM (top dose mostly 37.9 µM), inactives show top-dose activity change, negative = inhibition, most hits filed as inhibitors; hit rate 1.2% among 300,000; AID 540256; calls by dose curve; tested in HEK293 cells; note: nearly all actives have a fitted effect of over 50% in size
The depositor's hits bear a star; [ ] = remark or other dose. Hits are enriched below; roughly 7.2% of the tested compounds scored in any of these assays. Unless noted, calls come from the whole dose curve; as a rule, active = well fitted curve in the direction sought with a large enough effect; inconclusive = small, poorly fitted or top-dose-only effect, or another doubt; inactive = no such curve, though single readings can be large; an effect the other way counts as inactive or inconclusive. % is set by controls: 0 for no effect and ±100 for the full control effect; potency is the fitted concentration of half-maximal effect.

For O=C1C2ON(c3ccccc3)C(c3cccnc3)C2C(=O)N1Cc1ccccc1 (stereo unspecified) the results were HCV inhibitor 13%, Sm TGR block 40µM*, FMDV antiviral inconclusive, MARV entry inh -16%, RE007 growth inh -5% and Lassa entry inh 14%.
For CC(C)N(C(=O)[C@H]1C[C@H](CC(=O)NCc2cccc(C(F)(F)F)c2)C(=O)N2CCc3c([nH]c4cc(CCC(=O)N(C)C)ccc34)[C@]12C)C(C)C the results were HCV inhibitor -29%[8.37 µM], FMDV antiviral inconclusive and RE007 growth inh -6%.
Screening CC[C@]12c3[nH]c4cc(CCC(=O)N(C)C)ccc4c3CCN1C(=O)[C@@H](CC(=O)NCCc1ccccn1)C[C@@H]2C(=O)N1CCN(C(=O)c2ccco2)CC1 returned HCV inhibitor -18%[8.37 µM], FMDV antiviral 16%, MARV entry inh -3% and RE007 growth inh -7%.
For COc1ccc(C)cc1NC(=O)CSc1nc(=O)n(Cc2ccccn2)c2c1CCC2 the results were Sm TGR block -11%, FMDV antiviral -29% and Lassa entry inh 13%[46.1 µM].
`Cc1cc2c(cc(C(=O)NCCCN3CCOCC3)n2Cc2ccc(Cl)cc2)o1` gave HCV inhibitor -11%, Sm TGR block 35µM*, FMDV antiviral -14%, MARV entry inh inconclusive, RE007 growth inh 0% and Lassa entry inh -2%.
Cc1cc(=O)oc(C)c1C(=O)NCCCN1CCN(c2ccccc2F)CC1 was read as HCV inhibitor -3%, Sm TGR block 35µM*, FMDV antiviral -24%, MARV entry inh -4%, RE007 growth inh -21% and Lassa entry inh -2%.
For CCOc1cccc(C(=O)Nc2ccc3oc(Cc4ccc(Cl)cc4)nc3c2)c1 the results were HCV inhibitor inconclusive, Sm TGR block 4%, FMDV antiviral 8.9µM*, MARV entry inh inconclusive, RE007 growth inh -3% and Lassa entry inh inconclusive.
For COc1ccccc1N1CCN(c2ccc3ccccc3n2)CC1 the results were HCV inhibitor inconclusive, Sm TGR block 0%, FMDV antiviral 14%, MARV entry inh inconclusive, RE007 growth inh -10% and Lassa entry inh inconclusive.
For CCOC(=O)c1c(NC(=O)C(C)Oc2ccccc2F)sc(C(C)=O)c1C (stereo unspecified) the results were Sm TGR block 1%, FMDV antiviral -20%, MARV entry inh 8%[46.1 µM] and Lassa entry inh 2%[46.1 µM].
Screening COc1ccc(C(CNC(=O)c2oc3ccccc3c2C)N2CCCCC2)cc1 (stereo unspecified) returned Sm TGR block -1%, FMDV antiviral inconclusive, MARV entry inh inconclusive and Lassa entry inh -28%[46.1 µM].
`CCCCCCCCCCOC(=O)Cn1c(COc2cccc(C)c2)[n+](C)c2ccccc21` gave HCV inhibitor inconclusive, Sm TGR block 10%, FMDV antiviral 20µM*, MARV entry inh inconclusive, RE007 growth inh -11% and Lassa entry inh -17%[46.1 µM].
COc1ccc(O[C@H]2C=C[C@@H](c3ccccc3)O[C@H]2COC(=O)CCC(C)=NO[C@H](C)c2cn([C@@H]3COC[C@@H]3O)nn2)cc1 was read as MARV entry inh -3%[14.2 µM] and Lassa entry inh 26%[14.3 µM].
For N#Cc1ccccc1NC(=O)CSc1ncn[nH]1 the results were Sm TGR block 4%, FMDV antiviral -17% and Lassa entry inh 17%[46.1 µM].
Cc1nn(-c2ccccc2)c2c1N(CC(=O)NCc1ccc(N(C)C)cc1)C(=O)CS2 was read as Sm TGR block -18%, FMDV antiviral -8% and Lassa entry inh inconclusive.
`CCN1CCN(c2cc(N3CCN(C(=O)c4ccco4)CC3)c3c4c(onc24)-c2ccccc2C3=O)CC1` gave HCV inhibitor inconclusive, Sm TGR block 7.1µM*, FMDV antiviral inconclusive, MARV entry inh inconclusive, RE007 growth inh -19% and Lassa entry inh -8%.
Screening CC(=O)NNc1nc(-c2ccc(C)cc2)cs1 returned HCV inhibitor -19%, Sm TGR block inconclusive, FMDV antiviral 59%, MARV entry inh inconclusive, RE007 growth inh 155% and Lassa entry inh 1%.
Screening Cc1ccc2sc(N3CCN(C(=O)CCS(=O)(=O)c4ccc(F)cc4)CC3)nc2c1C returned Sm TGR block -26%, FMDV antiviral inconclusive and Lassa entry inh 13%[46.1 µM].
For COc1ccc(OC)c(CNC(=O)c2ccc(NC(=O)c3nsc4ccccc34)cc2)c1 the results were Sm TGR block -2%, FMDV antiviral 5% and Lassa entry inh -14%[46.1 µM].
Screening Clc1cccc(N2CCN(c3c4c(nc5nncn35)CCC4)CC2)c1 returned Sm TGR block 2%, FMDV antiviral 22µM*, MARV entry inh inconclusive and Lassa entry inh 9%[46.1 µM].
`Cc1ccc(-c2nc3cccnc3o2)cc1NC(=O)COc1ccc(Cl)cc1C` gave HCV inhibitor inconclusive, Sm TGR block 1%, FMDV antiviral 9%, MARV entry inh inconclusive, RE007 growth inh 16% and Lassa entry inh -26%.
`CCOc1ncnc2c1[nH]c1ccccc12` gave HCV inhibitor 10µM*, Sm TGR block 4%, FMDV antiviral -16%, MARV entry inh inconclusive, RE007 growth inh 5% and Lassa entry inh -4%.
For COc1ccc(N2CCN(C(=O)CCCN3C(=O)c4cccc5cccc(c45)C3=O)CC2)cc1 the results were HCV inhibitor inconclusive, Sm TGR block -4%, FMDV antiviral inconclusive, MARV entry inh inconclusive, RE007 growth inh 4% and Lassa entry inh inconclusive.
`Cc1ccc(NC(=S)N(CCCN2CCCC2)Cc2cccn2Cc2ccc(Cl)cc2)cc1C` gave HCV inhibitor inconclusive, Sm TGR block 3%, FMDV antiviral inconclusive, MARV entry inh inconclusive, RE007 growth inh -3% and Lassa entry inh inconclusive.
`O=C1CC(Sc2nnnn2-c2ccccc2)C(=O)N1c1cccc(Cl)c1` (stereo unspecified) gave HCV inhibitor inconclusive, Sm TGR block 2.8µM*, FMDV antiviral -7%, MARV entry inh inconclusive, RE007 growth inh 7.1µM* and Lassa entry inh inconclusive.
`CC(C)c1ccc(NC(=O)c2cc(S(=O)(=O)NC3CCCCC3)ccc2F)cc1` gave Sm TGR block 14%, FMDV antiviral 14% and Lassa entry inh inconclusive.
`COc1ccc(S(=O)(=O)N(C)C(C)CCc2ccco2)cc1` (stereo unspecified) gave HCV inhibitor -4%, Sm TGR block 20µM*, FMDV antiviral -6% and RE007 growth inh -10%.
`Cc1cc2c(N)cccc2nn1` gave HCV inhibitor inconclusive, Sm TGR block 25µM*, FMDV antiviral -9%, MARV entry inh 7% and RE007 growth inh -11%.
For Cc1ccc(-n2cccn2)c(CN2CCC(CO)(CCc3ccccc3)CC2)c1 the results were HCV inhibitor 2%, Sm TGR block 12%, FMDV antiviral -5%, MARV entry inh 8.9µM*, RE007 growth inh -6% and Lassa entry inh -5%.
Cc1ccc(CN(C)c2nc(-c3cccnc3)nc3ccccc23)o1 was read as HCV inhibitor inconclusive, Sm TGR block 40µM*, FMDV antiviral -29%, MARV entry inh -2%, RE007 growth inh 3% and Lassa entry inh inconclusive.
